High-throughput results (PubChem BioAssay)
IEC-6 cytotox – counter-screen for KLF5 inhibitors: cytotoxicity in IEC-6 cells | inhibition, % at 5 µM | actives 0.78% (n = 290,000) | AID 1825 | IEC-6 cytotoxicity, luminescence viability; in the data active = inhibition above about 22%;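 note: 0% = plate median of test compound wells and 100% = cytotoxic reference compound wells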
APP 5UTR inh – APP translation inhibition; inhibition, % at 2 µM; actives 0.82% (n = 190,000); SH-SY5Y APP 5'UTR-luciferase reporter, luminescence;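 active = inhibition above a set limit, derived from the sample mean plus 3 SD, cut at about 45% in these data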
Ba/F3 V617F tox – reduce viability of Ba/F3 cells dependent on JAK2V617F | Ba/F3 EpoR-JAK2V617F viability, ATP luminescence | inhibition, % at 5.6 µM | actives 1.1% (n = 220,000);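 active = inhibition above the campaign mean plus 3 SD over all tested compounds, cut at about 24% in these data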;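 note: cytokine-independent growth of Ba/F3 cells driven by EpoR plus mutant JAK2; 0% = DMSO-treated cells and 100% = JAK inhibitor I control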
aSyn UTR inh – MLPCN primary screen, SNCA 5' untranslated region; actives 0.82% (n = 300,000); inhibition, % (tested at 7.5 µM); alpha-synuclein 5'UTR reporter, inhibitor activity; in the data active = inhibition above about 60%;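 note: H4 neuroglioblastoma cells stably carrying SNCA 5'UTR luciferase fusion; 0% = DMSO wells and 100% = positive control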
KLF5 inh – kruppel-like factor 5 inhibition. DLD-1 KLF5 promoter-luciferase reporter, luminescence. inhibition, % at 5 µM. actives 0.23% (n = 290,000). AID 1700;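 active = inhibition above a per-plate limit of that plate's mean compound inhibition plus 3 SD, cut at about 60% in these data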;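 note: 0% = DMSO wells and 100% = LY294002 at 200 µM; higher means less KLF5 promoter-driven luciferase light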
BaF3 parental – parental Ba/F3 viability inhibition as JAK2V617F counter-screen; inhibition, % at 5.6 µM; actives 1.1% (n = 220,000); CellTiter-Glo ATP luminescence;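 active = inhibition above a per-campaign cutoff, the mean inhibition of all tested compounds plus 3 SD, cut at about 27% in these data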;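 note: 0% = DMSO wells and 100% = JAK Inhibitor I control wells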
Active calls of the source: *. Most compounds without a hit are left out; they make up all but 2.2% or so of the library.

Results for Cc1sc(NC(=O)c2ccc(=O)n(C)n2)nc1-c1ccccc1 ?
IEC-6 cytotox: -12; APP 5UTR inh: -11; Ba/F3 V617F tox: 44*; aSyn UTR inh: -95; KLF5 inh: -57; BaF3 parental: 45*

How did COc1ccc(/C(C)=N/NC(=O)c2nnn(-c3nonc3N)c2CN(C)c2ccccc2)cc1 do in these assays?
IEC-6 cytotox: 1; aSyn UTR inh: 1; KLF5 inh: 5

Results for CCOc1ccc(C(=O)C[n+]2cccc3cc(C)ccc32)cc1 ?
IEC-6 cytotox: 1; aSyn UTR inh: 5; KLF5 inh: -10

How did CC1(C)CC(N2CCCC2)=CC(=[N+]2CCCCCC2)C1 do in these assays?
IEC-6 cytotox: 30*; APP 5UTR inh: 2; Ba/F3 V617F tox: 99*; aSyn UTR inh: -2; KLF5 inh: 1; BaF3 parental: 71*

What do the screens show for `O=C(O)CCSc1ncnc2sc(-c3ccccc3)cc12`?
IEC-6 cytotox: 1; Ba/F3 V617F tox: -6; aSyn UTR inh: 88*; KLF5 inh: 10; BaF3 parental: -2

Results for Nc1nc(N)c2c(ccc3nccc32)[nH]1 ?
IEC-6 cytotox: 71*; Ba/F3 V617F tox: 94*; aSyn UTR inh: 49; KLF5 inh: 4; BaF3 parental: 102*

What do the screens show for `Cc1cnc(C(=O)OC(C)C(=O)NCc2ccccc2)cn1` (configuration not stated)?
aSyn UTR inh: 1

Results for FC(F)Oc1ccc(-n2cc(-c3ccc(Cl)cc3)[n+]3c2CCCCC3)cc1 ?
IEC-6 cytotox: 2; Ba/F3 V617F tox: 54*; aSyn UTR inh: -10; KLF5 inh: 16; BaF3 parental: 62*

How did CCCCOc1ccccc1C1CC(=O)NC2=C1C(=O)CCC2 (configuration not stated) do in these assays?
IEC-6 cytotox: 84*; APP 5UTR inh: 88*; Ba/F3 V617F tox: 82*; aSyn UTR inh: 94*; KLF5 inh: 57; BaF3 parental: 83*

Results for COc1ccc(NS(=O)(=O)c2ccc(N3CCOCC3)c(NC(=O)c3ccco3)c2)cc1 ?
IEC-6 cytotox: -5; APP 5UTR inh: -11; Ba/F3 V617F tox: 35*; aSyn UTR inh: -6; KLF5 inh: -12; BaF3 parental: 42*

How did O=C(N/N=C\c1c(O)ccc2ccccc12)c1ccc(Cn2cccn2)o1 do in these assays?
IEC-6 cytotox: 7; APP 5UTR inh: 63*; Ba/F3 V617F tox: 10; aSyn UTR inh: 92*; KLF5 inh: 15; BaF3 parental: 7

How did COc1ccccc1N1CCN(C(=O)C2CCN(C(=O)c3ccc(C(C)(C)C)cc3)CC2)CC1 do in these assays?
IEC-6 cytotox: -3; aSyn UTR inh: -16; KLF5 inh: -25

How did CCOc1ccc(CN(C)C(=O)CNC(=O)c2cc(OC)c(OC)c(OC)c2)cc1 do in these assays?
IEC-6 cytotox: -2; aSyn UTR inh: 16; KLF5 inh: -12

What do the screens show for `COc1cc(/C=C2\COC/C(=C\c3cc(OC)c(OC)c(OC)c3)C2=O)cc(OC)c1OC`?
IEC-6 cytotox: 4; Ba/F3 V617F tox: 99*; aSyn UTR inh: 103*; KLF5 inh: 2; BaF3 parental: 105*

What do the screens show for `Cc1cc(=O)[nH]c(N/N=C/c2cccc(Br)c2)n1`?
IEC-6 cytotox: 2; aSyn UTR inh: -24; KLF5 inh: -41

How did O=C(CCCc1nc(-c2ccccc2Cl)no1)NC1CCCC1 do in these assays?
IEC-6 cytotox: -6; aSyn UTR inh: 99*; KLF5 inh: 47

What do the screens show for `Cc1ccc(NC(=O)CCn2c(=O)c3cccn3c3ccccc32)c(C)c1`?
IEC-6 cytotox: -8; aSyn UTR inh: -18; KLF5 inh: -23

How did CC(C)CCNC(=O)C1CCC(CNS(=O)(=O)c2cccc3nsnc23)CC1 (configuration not stated) do in these assays?
IEC-6 cytotox: 8; aSyn UTR inh: -50; KLF5 inh: -14

What do the screens show for `CCC(=O)Nc1nc2ccccc2n1Cc1ccc(Cl)cc1`?
IEC-6 cytotox: 12; APP 5UTR inh: 27; Ba/F3 V617F tox: -3; aSyn UTR inh: 72*; KLF5 inh: -10; BaF3 parental: 6
